Screening data from PubChem BioAssay.
Cycloheximide cs: counter-screen for Shiga toxin inhibitors: cycloheximide protein synthesis inhibition | cell reporter, cycloheximide protein synthesis inhibition counterscreen | max response, % | 300,000 tested, 12% active | AID 2314; in the data active = max response mostly above about 13%, no sharp cut-off; inactive = mostly below about 14%; also: read at 38.3 µM for the half of the compounds with a filed dose
NS1 function inh: influenza NS1 inhibition; Potency, µM (series often up to 46.1 µM); 270,000 tested, 0.4% active; AID 2326; calls by dose curve; also: actives are rising curves; nearly all actives have a fitted effect of over 50% in size
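A cell-based growth assay was used: compounds that relieve NS1-induced slow growth of budding yeast raise OD600. Assay medium was yeast nitrogen base with ammonium sulphate and -URA supplement, pH 6.0, with 2% galactose.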
TbPYK inhibitor: T. brucei pyruvate kinase inhibition. Potency, µM (titrated, usually from 76.8 µM), actives largely listed as inhibitors. Q57TT1. TbPYK enzyme, Kinase-Glo Plus ATP luminescence, 45 min. 410,000 tested, 0.12% active; also: nearly all actives have a fitted effect of over 50% in size
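ADP (130 uM final) triggers the TbPYK reaction after compound addition; incubation is 45 min at room temperature. Kinase-Glo Plus is then added and luminescence imaged. Normalized data are fitted to concentration-effect curves.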
LmPK inh: blocks Leishmania mexicana pyruvate kinase activity | Q27686 | purified LmPK, Kinase-Glo ATP luminescence, 1 h | Potency, µM (top dose mostly 57.5 µM), hits mostly inhibitors | 290,000 tested, 0.37% active
Target sequence (Q27686 whole entry, looked up): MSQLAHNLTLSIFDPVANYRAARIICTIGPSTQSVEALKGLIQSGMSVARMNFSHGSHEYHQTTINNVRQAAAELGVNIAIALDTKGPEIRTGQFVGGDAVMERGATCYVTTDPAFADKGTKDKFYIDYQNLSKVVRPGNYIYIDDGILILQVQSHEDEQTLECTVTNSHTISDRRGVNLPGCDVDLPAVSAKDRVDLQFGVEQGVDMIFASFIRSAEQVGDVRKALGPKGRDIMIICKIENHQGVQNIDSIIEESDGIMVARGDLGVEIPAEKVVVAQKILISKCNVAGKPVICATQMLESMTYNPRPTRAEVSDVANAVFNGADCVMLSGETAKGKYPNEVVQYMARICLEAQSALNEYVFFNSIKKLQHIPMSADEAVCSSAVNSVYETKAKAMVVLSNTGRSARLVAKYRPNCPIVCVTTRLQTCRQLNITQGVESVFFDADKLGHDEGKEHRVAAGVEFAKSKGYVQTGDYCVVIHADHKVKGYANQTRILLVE
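qHTS format; LmPK 0.1 nM; substrates PEP 0.5 mM and ADP 0.1 mM. One-hour room-temperature incubation, then coupled luciferase luminescence; 0.5 nM enzyme wells mark activation.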
Shiga toxin inh: Shiga toxin inhibition. inhibition, % at 38.7 µM. Vero cells, Shiga toxin protein synthesis inhibition reporter. 290,000 tested, 9.2% active; in the data active = inhibition mostly above about 28%, no sharp cut-off; inactive = mostly below about 43%
SARS PLP yeast: blocks SARS-CoV papain-like protease in a yeast assay | S. cerevisiae expressing SARS-CoV PLpro, growth rescue | 330,000 tested, 0.19% active | Potency, µM (series often up to 32.9 µM), actives largely listed as activators | AID 485353; calls by dose curve; also: nearly all actives have a fitted effect of over 55% in size
Each line names hits and unclear results; the compound was inactive in the other large screens. The entries come from a sample that favours hits as a whole. Unless noted, calls follow the shape of the dose curve; as a rule, active = well fitted curve in the direction sought with a large enough effect; inconclusive = small, poorly fitted or top-dose-only effect, or another doubt; inactive = no such curve, though single readings can be large; an effect the other way counts as inactive or inconclusive.

O=C(NN(CC(O)COc1ccccc1)CC(O)COc1ccccc1)c1ccccc1 (centres undefined)	none
C/C(CC(=O)Nc1c(C)cc(C)cc1C)=N\NC(=O)c1cnccn1	Cycloheximide cs 50
O=C(CCSc1nnc2ccccn12)Nc1ccc2c(c1)OCO2	none (no result: NS1 function inh)
COc1ccc(-c2coc3cc(OC)ccc3c2=O)cc1	none (no result: Cycloheximide cs, NS1 function inh, LmPK inh, Shiga toxin inh, SARS PLP yeast)
COc1ccc(CCNC(=O)c2ccc(N(C)S(=O)(=O)c3ccc(C)cc3)cc2)cc1	none (no result: NS1 function inh)
CC(NC(=O)COC(=O)Cc1cccs1)c1ccc(F)cc1 (centres undefined)	none (no result: Cycloheximide cs, NS1 function inh, LmPK inh, Shiga toxin inh, SARS PLP yeast)
CCN(CC)CCN(CC(=O)Nc1c(C)cc(C)cc1C)C(=O)c1ccccc1	none
CC(=O)N1CCN(c2ccc(NC(=O)c3ccco3)cc2)CC1	Shiga toxin inh 72
CCC(C)NC(=O)/C=C/c1cccs1 (centres undefined)	none
CN(CC(=O)Nc1ccc2c(c1)OCCO2)S(=O)(=O)c1ccc(Br)s1	Cycloheximide cs 25
COc1ccccc1C(=O)NC(=O)COC(=O)C1CC1C (centres undefined)	none (no result: Cycloheximide cs, NS1 function inh, LmPK inh, Shiga toxin inh, SARS PLP yeast)
CCN1C(=O)CSC1=Nc1ccc(C(=O)O)cc1	none (no result: Shiga toxin inh)
Cc1ccc(C)c(CN2C(=O)c3ccccc3S(=O)(=O)c3ccc(C(=O)N4CCCC4)cc32)c1	none (no result: Cycloheximide cs, NS1 function inh, LmPK inh, Shiga toxin inh, SARS PLP yeast)
COCCn1cnnc1SCC(=O)Nc1cccc(S(=O)(=O)N(C)c2ccccc2)c1	none
O=c1oc2ccccc2cc1-c1csc(NN=C2CCCCC2)n1	Cycloheximide cs 44.8, Shiga toxin inh 80.8
c1ccc(-c2csc(NC3CCCCC3)n2)cc1	Cycloheximide cs 55.8, Shiga toxin inh 148.3
COc1ccc(S(=O)(=O)NC(=O)C2(C)CCN2C(=O)C2(c3ccccc3)CCCC2)cc1 (centres undefined)	none (no result: Cycloheximide cs, NS1 function inh, LmPK inh, Shiga toxin inh, SARS PLP yeast)
COc1ccccc1C(=O)Nc1ccc(N2CCCCC2)cc1	Cycloheximide cs 45, LmPK inh inconclusive, Shiga toxin inh 65
Cc1nc2ccccc2c2nc(NC(=O)Cc3ccccc3)nn12	Shiga toxin inh 42
CCOc1ccc2oc(C(=O)O)c(C)c2c1	Cycloheximide cs 26
COc1ccc(/C=C2\SC(c3ccc(C)cc3)=NC2=O)cc1OC	TbPYK inhibitor 8.9µM, LmPK inh inconclusive
O=C1Nc2ccccc2/C1=C/c1cnc(-c2ccccc2)[nH]1	Cycloheximide cs 59, Shiga toxin inh 53
O=C(Nc1nc(COc2ccccc2)cs1)C1CCC1	Cycloheximide cs 37, Shiga toxin inh 89
COc1ccc2nc(NC(=O)CCNC(=O)c3ccccc3Cl)sc2c1	Cycloheximide cs 33, Shiga toxin inh 77 (no result: NS1 function inh)
COc1ccc(Nc2oc(COc3ccc(Cl)cc3)nc2C#N)cc1	none
O=c1[nH]c2ccccc2cc1-c1nnn(-c2ccc(F)cc2)n1	Cycloheximide cs 23, Shiga toxin inh 49
COc1ccc(/C=C(/C#N)c2nc(-c3cc4ccccc4oc3=O)cs2)cc1	none (no result: Cycloheximide cs, NS1 function inh, LmPK inh, Shiga toxin inh, SARS PLP yeast)
COCCCNC(=S)Nc1ccc(C)cc1	none
CCOC(=O)c1c(C)[nH]c(C(=O)N/N=C\c2ccccc2Cl)c1C	Cycloheximide cs 20
CN(CC(=O)Nc1ccccc1)CC(=O)Nc1ccccc1Cl	Cycloheximide cs 19, Shiga toxin inh 31
COc1ccc(-n2nc(C(=O)NCC(=O)N3CCN(c4ccccn4)CC3)c3ccccc3c2=O)cc1Cl	Cycloheximide cs 27 (no result: NS1 function inh)
O=C(CS(=O)(=O)c1ccccc1)Nc1nc(-c2ccccc2)cs1	none
CC(NC(=O)c1cc(-c2ccc(O)cc2)on1)c1ccccc1 (centres undefined)	none (no result: Cycloheximide cs, TbPYK inhibitor, LmPK inh, Shiga toxin inh, SARS PLP yeast)
Cc1ccc(C(=O)O)c(C(=O)Nc2nc3ccccc3s2)c1	SARS PLP yeast inconclusive
Cc1cccc(OCC(=O)Nc2ccc3c(c2)OCO3)c1C	Cycloheximide cs 55
Clc1ccc(/C=N/Nc2ncnc3nc[nH]c23)cc1	Cycloheximide cs 39
COc1ccc(NC(=O)NCc2ccco2)c(OC)c1	TbPYK inhibitor inconclusive
CCCCCn1c(-c2ccco2)nc2nc3ccccc3nc21	Cycloheximide cs 9.2
COc1cc(C(=O)Nc2nc3ccc(S(C)(=O)=O)cc3s2)cc(OC)c1C	none
N=c1c(S(=O)(=O)c2ccccc2)cc2c(=O)n3ccccc3nc2n1Cc1ccco1	none
CC(C)(C)CC(=O)NCCc1csc(-c2ccccc2)n1	Cycloheximide cs 21.8, Shiga toxin inh 34.0
COc1ccc(-n2nc(C(=O)NCC(=O)N3CCC(C)CC3)c3ccccc3c2=O)cc1Cl	Shiga toxin inh 49
COc1ccc(N2CCN(C(=O)c3ccc4nc(N5CCC(C)CC5)sc4c3)CC2)cc1	none (no result: Cycloheximide cs, NS1 function inh, LmPK inh, Shiga toxin inh, SARS PLP yeast)
Cc1ccccc1C(=O)Nc1nnc(SCC(=O)NCc2ccco2)s1	Cycloheximide cs 21, Shiga toxin inh 72
Clc1ccc(OCCn2c(-c3ccco3)nc3ccccc32)cc1	none (no result: TbPYK inhibitor)
